Screening results as filed in PubChem BioAssay.
Compounds with a hit are over-represented: about 10% of the library has one in this group of screens.
Sfp PPTase inh: blocks B. subtilis Sfp PPTase activity; actives 3.5% (n = 310,000); Biochemical Sfp PPTase activity, qHTS; AID 1490; Potency, µM, without a hit: largest response in the series, negative = inhibition, hits mostly inhibitors;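 further: the enzyme is Sfp with the accession as filed and its product quenches rhodamine fluorescence; potency means the concentration at half of the fitted maximal effect; 0% = enzyme reaction without inhibitor and -100% = no enzyme wells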
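Fluorescence-quenching assay with 15 nM Sfp, 5 uM rhodamine-CoA and 12.5 uM BHQ-2-labelled ybbR peptide in pH 7.6 Hepes/MgCl2 buffer. Enzyme was pre-incubated with compound for 15 min at room temperature. Rate was taken from the 30-min fluorescence change (525/598 nm).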
CCT modulator: changes cytosolic chaperonin activity. purified chaperonin ATPase assay, HTRF ADP detection, 30 min. activity change, % (no concentration beside the values), hits read low. AID 651819. actives 0.3% (n = 360,000); in the data active means activity change below about -30%
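Nucleotide hydrolysis assay: TRiC at 20–40 nM final (set by batch activity) with 10 uM ATP, 30 min at 37 °C, in presence of 76 uM compound. Detection by competitive ADP HTRF, 30 min ambient.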
PLK1 PBD block: inhibitors of human PLK1 polo-box domain binding | Potency, µM, inactives show max response, negative = inhibition, hits mostly inhibitors | Plk1 PBD binding of FITC phosphopeptide, fluorescence polarization | actives 2.8% (n = 360,000) | P53350 | AID 720504; further: potency means the concentration at half of the fitted maximal effect; series mostly up to about 57 µM; nearly all actives have a fitted effect of over 65% in size
G9a block: inhibitors of human histone lysine methyltransferase G9a. Q96KQ7. G9a H3K9 monomethylation, AlphaScreen, 2 h. Potency, µM (top dose mostly 102 µM), without a hit: at the highest dose activity, negative = inhibition, usual class: inhibitors. actives 8.8% (n = 350,000). AID 504332; further: potency means the concentration at half of the fitted maximal effect; nearly all actives have a fitted effect of over 75% in size
Target sequence (Q96KQ7 913-1193 limits assumed): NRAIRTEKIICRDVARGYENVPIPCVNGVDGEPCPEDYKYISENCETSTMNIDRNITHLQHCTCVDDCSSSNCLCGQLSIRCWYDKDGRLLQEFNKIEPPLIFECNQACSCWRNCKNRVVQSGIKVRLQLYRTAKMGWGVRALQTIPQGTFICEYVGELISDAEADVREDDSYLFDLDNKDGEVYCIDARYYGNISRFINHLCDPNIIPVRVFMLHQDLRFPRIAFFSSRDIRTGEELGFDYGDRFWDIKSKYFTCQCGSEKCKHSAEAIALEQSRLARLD
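AlphaScreen detection with an anti-monomethyl H3K9 antibody quantified product after a 2 h room-temperature reaction containing 500 nM biotinylated H3K9 peptide, 20 µM SAM and 20 nM enzyme, which had been preincubated 15 min with compound.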
VDR inh: blocks the human vitamin D receptor; P11473; Potency, µM, without a hit: max response, negative = inhibition, usual class: inhibitors; actives 0.93% (n = 400,000); VDR-SRC2-3 peptide fluorescence polarization, 2 h; further: potency means the concentration at half of the fitted maximal effect
Target sequence (P11473 whole entry, looked up): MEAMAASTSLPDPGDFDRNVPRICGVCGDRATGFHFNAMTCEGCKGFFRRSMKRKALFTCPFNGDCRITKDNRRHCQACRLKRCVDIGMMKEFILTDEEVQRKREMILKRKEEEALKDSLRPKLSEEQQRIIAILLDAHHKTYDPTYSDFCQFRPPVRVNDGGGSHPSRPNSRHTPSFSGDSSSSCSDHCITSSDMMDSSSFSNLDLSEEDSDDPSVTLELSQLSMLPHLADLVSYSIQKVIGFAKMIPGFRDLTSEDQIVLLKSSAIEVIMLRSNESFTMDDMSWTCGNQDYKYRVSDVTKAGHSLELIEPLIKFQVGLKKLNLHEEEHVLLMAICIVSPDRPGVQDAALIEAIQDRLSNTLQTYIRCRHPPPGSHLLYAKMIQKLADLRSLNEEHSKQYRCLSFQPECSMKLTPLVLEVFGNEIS
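FP read-out; VDR + SRC2-3 coactivator peptide; 23 nl compound by pintool; 2 h RT incubation; reagents held at 4 deg C, protected from light.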
Mm-Cpn inhibitor: M. maripaludis TRiC chaperonin inhibition; Potency, µM (titrated, usually from 76.9 µM), for inactives: top-dose activity, negative = inhibition, actives largely listed as inhibitors; purified Mm-Cpn ATPase, ADP Transcreener TR-FRET; actives 0.031% (n = 330,000); AID 504842; further: potency means the concentration at half of the fitted maximal effect; nearly all actives have a fitted effect of over 80% in size
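Measured: ADP formation by purified Mm-CPN. Conditions: 25 nM protein, 10 uM ATP, Tris pH 7.4 with Mg2+, K+ and DTT, 37°C for 30 min. Detection: Transcreener HTRF after 30 min at room temperature.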
Numbers without * were called inactive; ? = inconclusive; / = no result shown; ! = not confirmed by another sample; [ ] = dose if it differs, or a comment. Unless noted, the call rests on the fitted dose curve; in most records, active means well fitted curve in the direction sought with a large enough effect; inconclusive means small, poorly fitted or top-dose-only effect, or another doubt; inactive means no such curve, though single readings can be large; an effect the other way counts as inactive or inconclusive. Unless noted, on the % scale 0 is the no-effect control and ±100 the full control effect.

SMILES	Sfp PPTase inh	CCT modulator	PLK1 PBD block	G9a block	VDR inh	Mm-Cpn inhibitor
CCOc1ccc2c(c1)c(=O)c(C(=O)c1ccc(C)cc1)cn2Cc1ccccc1OC	/	/	/	-48.2%[59 µM]	-6.6%	/
COC(=O)[C@@]1(Cc2ccc(OC)cc2)[C@H]2c3cc(C(=O)N(C)C)n(CCF)c3C[C@H]2CN1C(=O)c1ccccc1	2.8%	/	/	/	/	/
Cc1cn2c(=O)cc(COc3cccc(NC(=O)c4ccccc4C)c3)nc2s1	/	/	/	-22.3%[59 µM]	-12.0%	/
O=C(N/N=C/c1ccccc1O)c1cccc(C(F)(F)F)c1	20.5%	-0.1	2.4%	-4.8%[59 µM]	-4.6%	-3.1%
COc1ccc(-c2oc3ncn4nc(-c5ccccc5Br)nc4c3c2-c2ccc(OC)cc2)cc1	/	/	/	5.5%[59 µM]	8.1%	/
O=C(COC(=O)c1ccc(O)cc1)Nc1ccc(N2CCCCC2)cc1	7.3%	-0.4	-6.0%	44.7µM*	4.3%	-14.6%
COC(=O)Cn1c(=O)oc2ccc(C)cc21	8.1%	1.5	26.7µM*	-30.2%	-10.8%	0.5%
CCOc1ccccc1OCCOc1ccccc1OC(C)C	15.7%	-8.4	-0.7%	114.8%	9.5%	-1.1%
COC(=O)Nc1ccc(SCC(=O)c2cccc([N+](=O)[O-])c2)cc1	-14.9%	-1.9	13.4µM*	?	?	-0.7%
CC1=C(C(N)=O)C(c2cccs2)NC(=O)N1 (configuration not stated)	13.0%	0.0	3.3%	/	14.6%	0.6%
O=C(c1ccc(-c2ccc([N+](=O)[O-])cc2)o1)N1CCCCCCC1	/	-8.0	23.8µM*	-4.5%[12.7 µM]	35.5µM*	0.6%
O=C(CSc1ncn[nH]1)c1ccco1	?	0.4	29.9µM*	5.62µM*	-4.5%	-0.1%
COc1cc(/C=C2\C(=N)N3N=CSC3=NC2=O)ccc1OS(=O)(=O)c1ccccc1[N+](=O)[O-]	-3.9%	0.6	26.7µM*	/	?	0.1%
CCCCCCNC(=O)Nc1ccc(S(=O)(=O)Nc2ccc(CCNC[C@H](O)COc3ccc(O)cc3)cc2)cc1	25.1µM*	/	/	/	/	/
CC(=O)c1ccc(NC(=O)c2nc(-c3ccc(Cl)cc3)n3c2CCCCC3)cc1	/	/	/	?	9.8%	/
Cc1ccc(C)c(OCCSc2nc3ccccc3n2CC(=O)N2CCOCC2)c1	/	/	/	?	10.1%	/
CCOC(=O)c1c2c3c(cccc3[nH]c1=O)C(=O)c1ccccc1-2	8.1%	-0.4	-19.8%	56.2µM*	7.3%	1.0%
CCCCn1c(SCC(=O)NCc2ccco2)nc2ccc(N3CCOCC3)cc2c1=O	44.7µM*	-3.0	-15.2%	3.6%[12.7 µM]	-7.4%	-3.7%
Cc1ccc2c(c1)N(C(=O)C1CCN(S(=O)(=O)c3c(C)noc3/C=C/c3ccccc3F)CC1)CCO2	/	/	/	-3.4%[59 µM]	0.9%	/
COc1ccc(NC(=O)C(NS(=O)(=O)c2cccc3nsnc23)C(C)C)cc1OC (configuration not stated)	/	/	/	-3.5%[59 µM]	-8.2%	/
O=C(OC(c1ccccc1)c1nccc2ccccc12)c1ccccc1 (configuration not stated)	/	-5.6	1.0%	/	-14.1%	/
COc1ccc(CCNC(=O)CCCCn2c(=O)c3ccccc3n(Cc3ccc(Cl)cc3)c2=O)cc1OC	/	/	/	-39.2%[59 µM]	13.7%	/
COC(=O)c1cc(NC(=O)Cc2ccc(OC)c(OC)c2)cc(C(=O)OC)c1	-1.1%	4.0	26.7µM*	9.2%	?	-0.3%
Cc1ccc(-c2nc3ccccc3c(=O)n2NC(=O)c2cccs2)cc1	-10.9%	-0.5	-3.0%	-14.3%[59 µM]	10.2%	0.9%
Cc1nc2[nH]c(=S)n(C)c(=O)c2nc1C	?	0.5	-8.1%	44.7µM*	-11.8%	0.1%
SMILES	Sfp PPTase inh	CCT modulator	PLK1 PBD block	G9a block	VDR inh	Mm-Cpn inhibitor
COc1ccc(N2CCN(CC(O)COC(c3ccc(F)cc3)c3ccc(F)cc3)CC2)cc1 (configuration not stated)	?	-0.1	-5.7%	5.62µM*	-1.7%	-1.0%
N#CC1=C(N)C(C#N)(C#N)C(c2cccnc2)C2CCCC=C12 (configuration not stated)	17.8µM*	/	/	44.7µM*	/	-3.3%
COc1cccc(N2CCN(C(=O)C3CCCN(S(=O)(=O)c4ccc(Br)s4)C3)CC2)c1 (configuration not stated)	/	/	/	-35.7%[59 µM]	-3.7%	/
COc1ccc(Nc2ccc(OC)cc2)cc1	2.82µM*	0.1	-12.0%	/	-16.8%	-2.6%
COc1cccc(NC(=O)CN(C)CC(=O)Nc2ccccc2-c2ccccc2)c1	-27.8%	-4.3	-12.0%	14.1µM*	-0.7%	1.5%
Cc1nnc(SC(C)C(=O)Nc2ccc(N3CCOCC3)cc2)n1Cc1ccccc1 (configuration not stated)	/	0.0	-8.8%	70.8µM*	-5.0%	0.4%
COc1ccccc1OCC(=O)N1CCN(S(=O)(=O)c2ccc(Cl)cc2)CC1	/	-1.9	4.4%	44.7µM*	-16.1%	1.1%
CCCOc1ccc(C2C(=O)N(C3CCCCC3)CC(=O)N2CCCOCC)cc1OC (configuration not stated)	-1.9%	-1.3	-0.5%	7.94µM*	3.0%	1.7%
OC(COc1cccc2ccccc12)CN1CCN(c2ccccc2)CC1 (configuration not stated)	-2.0%	-0.4	-3.2%	50.1µM*	-2.0%	0.4%
CCOC(=O)C1=C(CN2CCN(c3ccccc3F)CC2)NC(=O)NC1c1ccc(Cl)cc1 (configuration not stated)	/	/	/	?	-8.2%	/
COc1ccc(CNC(=S)Nc2ccc3nc(N4CCN(C)CC4)cc(C)c3c2)cc1	-4.0%	0.1	-1.5%	44.7µM*	-9.6%	-8.1%
Cc1cccc(C)c1OCC(=O)Nc1ncn[nH]1	2.7%	-1.4	-1.9%	14.1µM*!	-12.8%	1.4%
CCc1ccc(NC(=O)N2CCN(Cc3nc4ccc(C)cc4o3)CC2)cc1	/	/	/	-2.3%[59 µM]	-0.3%	/
CC1CCC(NC(=O)c2ccc(CS(=O)(=O)c3cccc(C(F)(F)F)c3)o2)CC1 (configuration not stated)	/	/	/	-4.7%[59 µM]	-0.8%	/
COc1cccc(CN2CCNC(=O)C2CC(=O)N(C)CCC2CCOCC2)c1 (configuration not stated)	3.9%	0.2	-13.5%	?	-4.2%	-0.6%
Cc1ccc(-n2c(N)c(C(N)=O)sc2=S)c(C)c1	20µM*	-0.5	6.7µM*	8.91µM*	89.1µM*	-2.2%
O=S(=O)(c1ccc(Cl)cc1)N1CCN(Cc2c[nH]c3ccccc23)CC1	10.0%	0.0	-0.4%	-31.6%[59 µM]	8.2%	0.5%
COc1cc(C(=O)NC2CCN(CC(=O)Nc3cccc(C)c3C)CC2)cc(OC)c1OC	8.6%	-1.5	26.7µM*	7.3%[59 µM]	-20.4%	0.2%
COc1ccc(-c2nnn3c2nc(NCCc2ccc(OC)c(OC)c2)c2ccccc23)cc1	/	/	/	-1.2%[59 µM]	-7.4%	/
Cc1ccc(OCCC(=O)Nc2ccc(F)c(Cl)c2)cc1	13.2%	0.4	-7.2%	36.8%[59 µM]	2.5%	-0.8%
CCCc1[nH]nc2c1C(c1cc(OC)ccc1F)C(C#N)=C(N)O2 (configuration not stated)	-4.8%	-19.7	?	39.8µM*	1.6%	0.6%
